Results from PubChem BioAssay (Tox21).
Where “and” joins values, the source holds several entries; their conditions need not be identical. Equal values may be shown once. Records with an inconclusive call do not appear. Where a call stands in place of a potency, no number is given. Where a structure was tested more than once in an assay, its records may differ in their call. Calls of active or inactive are those of the source. Unless noted, calls follow the shape of the dose curve; as a rule, active = well fitted curve in the direction sought with a large enough effect in the repeat runs; inconclusive = weak or mixed curves; inactive = no such curve, though single readings can be large; an effect the other way counts as inactive or inconclusive.

Columns and labels:
[1] = A CellTox Green Cytotoxicity Assay to monitor cytotoxicity in HepG2 cells - 8 hour (AID 1224890); also: nearly all actives have a fitted effect of over 45% in size; also: potency is read from the fitted curve at half-maximal effect
How it was run: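 Cells and non-lytic dye reagent are dispensed together (600 HepG2 cells/well) and incubated 5 h before DMSO compound transfer. Kinetic fluorescence is then recorded in the same wells during 40 h at 37 C.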

[2] = qHTS assay to identify small molecule antagonists of the estrogen receptor alpha (ER-alpha) signaling pathway using the BG1 cell line in the presence of 0.1 nM 17-beta-estradiol - cell viability counter screen (AID 1259241); also: nearly all actives have a fitted effect of over 40% in size
How it was run: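 CellTiter-Fluor read (30 min, 37C) on ER-alpha/ERE-luc VM7Luc4E2 cells; 22 hr compound treatment; agonist 0.1 nM E2 final; same-well multiplex.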

[3] = qHTS assay to identify small molecule antagonists of the androgen receptor (AR) signaling pathway using the MDA cell line in the presence of 0.5 nM R1881 - cell viability counter screen (AID 1259242); also: nearly all actives have a fitted effect of over 45% in size; also: potency is read from the fitted curve at half-maximal effect
How it was run: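 Steps: plate MDA-kb2 cells, rest 5 hr at 37C without CO2; pin in compounds in DMSO; add R1881 to 0.5 nM final; incubate 16 hr; add CellTiter-Fluor, 30 min; read fluorescence.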

[4] = molecular target: Estrogen receptor (Homo sapiens) (UniProt P03372); assay: qHTS assay to identify small molecule antagonists of the estrogen receptor alpha (ER-alpha) signaling pathway using the BG1 cell line in the presence of 0.1 nM 17-beta-estradiol (AID 1259244); also: nearly all actives have a fitted effect of over 50% in size; also: potency is read from the fitted curve at half-maximal effect
How it was run: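 Antagonist mode: compounds in DMSO are pinned onto VM7Luc4E2 reporter cells, 0.1 nM final 17beta-estradiol is added, and after 22 h at 37C luciferase luminescence is measured with ONE-Glo.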

[5] = qHTS assay to identify small molecule phospholipidosis (PLD) inducers (AID 1259344; active = well fitted curve in the direction sought with a large enough effect; an effect the other way counts as inactive or inconclusive; also: potency is read from the fitted curve at half-maximal effect)
How it was run: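 After 4 h attachment on collagen I, HepG2 cells were dosed with compound alongside LipidTOX Red, kept 24 h at 37 C, fixed, and imaged for lamellar phospholipid pits.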

[6] = qHTS assay to identify small molecule HDAC inhibitors (AID 1259364); also: potency is read from the fitted curve at half-maximal effect;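 also: wild-type HCT-116 cells with endogenous class I/II HDAC activity; nearly all actives have a fitted effect of over 45% in size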
How it was run: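 Cells (HCT-116, wild type) are seeded at 1,500 per well, incubated overnight, treated with compound in DMSO for 2 hr, then developed with HDAC-Glo I/II reagent for 30 min at room temperature.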

[7] = qHTS assay to identify small molecule agonists of the sonic hedgehog signaling (Shh) pathway - cell viability counter screen (AID 1259366); also: nearly all actives have a fitted effect of over 50% in size; also: potency is read from the fitted curve at half-maximal effect
How it was run: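 Fluorescence from CellTiter-Fluor reports live cells in this counter screen. NIH/3T3-derived Gli1-Luc reporter cells receive test compounds for 24hr at 37C; reagent goes in at 23hr.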

[8] = qHTS assay to identify small molecule antagonists of the sonic hedgehog signaling (Shh) pathway - cell viability counter screen (AID 1259367); also: nearly all actives have a fitted effect of over 55% in size; also: potency is read from the fitted curve at half-maximal effect
How it was run: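 Conditioned medium drove Shh signaling in 3T3 Gli1-Luc cells exposed to compounds at 37C and 5% CO2. Viability was determined from CellTiter-Fluor fluorescence, with reagent incubated 1 hr after 23 hr of treatment.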

[9] = qHTS assay to identify small molecule agonists of the sonic hedgehog signaling (Shh) pathway (AID 1259368; calls by dose curve;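 also: NIH/3T3-derived 3T3Gli1-Luc cells carrying a stable Gli1-driven firefly luciferase reporter; series mostly up to about 92 µM; nearly all actives have a fitted effect of over 15% in size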)
How it was run: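 Cells of a mouse NIH/3T3 clone stably expressing luciferase under the Gli1 transcriptional response element are exposed to test chemicals for 24 hr at 37 C. Pathway activation is detected as a rise in luminescence.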

[10] = molecular target: Estrogen receptor beta (Homo sapiens) (UniProt Q92731); assay: qHTS assay to identify small molecule agonists of the estrogen receptor beta (ER-beta) signaling pathway (AID 1259377; active = well fitted activation curve with a large enough effect in the signal ratio in the repeat runs, not every such curve was filed as active; the % refers to the signal ratio)
How it was run: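 Screening used GripTite ER-beta-UAS-bla cells held in 2% charcoal-stripped FBS medium. After overnight (16 hr) compound incubation at 37C, beta-lactamase activity was detected with a FRET substrate by fluorescence.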

[11] = molecular target: Estrogen receptor beta (Homo sapiens) (UniProt Q92731); assay: qHTS assay to identify small molecule antagonists of the estrogen receptor beta (ER-beta) signaling pathway (AID 1259378; active = well fitted inhibition curve with a large enough effect in the signal ratio in the repeat runs, not every such curve was filed as active; the % refers to the signal ratio)
How it was run: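 ER-beta-UAS-bla HEK293T (GripTite) cells in 2% charcoal-stripped FBS medium were preincubated 6 hr at 37C, dosed with compound, then stimulated with 1 nM E2 (final) for 16 hr; beta-lactamase reporter read by B/G FRET fluorescence after 2 hr substrate loading.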

[12] = qHTS assay to identify small molecule agonists of the estrogen receptor beta (ER-beta) signaling pathway - cell viability counter screen (AID 1259380); also: nearly all actives have a fitted effect of over 30% in size; also: potency is read from the fitted curve at half-maximal effect
How it was run: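 Cytotoxicity is measured in parallel with the reporter screen: after 16 hr compound exposure at 37C and a 2 hr LiveBLAzer step, CellTiter-Glo is added to the same ER-beta-UAS-bla HEK293T wells and luminescence read after 30 min.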

[13] = qHTS assay to identify small molecule antagonists of the estrogen receptor beta (ER-beta) signaling pathway - cell viability counter screen (AID 1259382); also: nearly all actives have a fitted effect of over 55% in size; also: potency is read from the fitted curve at half-maximal effect
How it was run: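 Cytotoxicity counter screen multiplexed with the beta-lactamase antagonist assay: GripTite HEK293T ER-beta-bla cells were treated 16 hr with test chemicals in the presence of 1nM 17-beta-estradiol, and viability was measured by CellTiter-Glo.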

[14] = qHTS assay to identify small molecule agonists or antagonists of the thyroid stimulating hormone receptor (TSHR) signaling pathway - wild type cell line counter screen (AID 1259384; calls by dose curve)
How it was run: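 Wild-type HEK293 cells were plated 18 h at 37 C/5% CO2, pin-dosed with compound plus Ro20-1724 medium, held 30 min at room temperature, then given cAMP-d2 and anti-cAMP-cryptate; fluorescence was read after 1 h. Fifteen concentrations, triplicate.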

[15] = qHTS assay to identify small molecule HDAC inhibitors - cell viability counter screen (AID 1259365); also: series mostly up to about 92 µM; nearly all actives have a fitted effect of over 50% in size
How it was run: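 To flag cytotoxic hits, 1,500 wild-type HCT-116 cells per well, plated the day before, receive test compounds for 2hr at 37 C before CellTiter-Glo reagent and a luminescence read.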

[16] = qHTS assay to identify small molecule antagonists of the sonic hedgehog signaling (Shh) pathway (AID 1259369; calls by dose curve; also: nearly all actives have a fitted effect of over 45% in size; also: potency is read from the fitted curve at half-maximal effect)
How it was run: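 Cells are plated and held 4hr at 37 C, compounds (DMSO) are pinned in, conditioned medium is added to stimulate the pathway, and after 24hr luciferase reagent is added for 30min before luminescence is read.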

[17] = molecular target: Estrogen receptor (Homo sapiens) (UniProt P03372); assay: qHTS assay to identify small molecule agonists of the estrogen receptor alpha (ER-alpha) signaling pathway in the presence of an antagonist (AID 1259383; calls by dose curve; also: top concentration of the series differs between compounds; nearly all actives have a fitted effect of over 15% in size)
How it was run: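 Agonist-mode confirmation in the presence of the ER antagonist ICI-182,780 at 10.0nM final. Breast-derived VM7Luc4E2 reporter cells were exposed to compounds for 22hr, and ERE-driven luciferase was quantified by luminescence.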

[18] = qHTS assay to identify small molecule agonists of the androgen receptor (AR) signaling pathway in the presence of an antagonist - cell viability counter screen (AID 1259379); also: nearly all actives have a fitted effect of over 25% in size; also: potency is read from the fitted curve at half-maximal effect
How it was run: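 Cytotoxicity is assessed by CellTiter-Fluor in MDA-kb2 cells carrying an MMTV-driven luciferase reporter. Cells receive 3.0uM nilutamide plus compounds at 15 concentrations and incubate 16 hr at 37C without CO2 before fluorescence reading.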

[19] = molecular target: Androgen receptor (Homo sapiens) (UniProt P10275); assay: qHTS assay to identify small molecule antagonists of the androgen receptor (AR) signaling pathway using the MDA cell line in the presence of 0.5 nM R1881 (AID 1259243); also: nearly all actives have a fitted effect of over 50% in size
How it was run: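 Stably transfected MDA-kb2 cells express luciferase from an MMTV promoter bearing both AR and GR response elements. Compounds plus 0.5 nM R1881 (final) were incubated 16 hr at 37C without CO2, then luminescence measured.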

[20] = molecular target: Androgen receptor (Homo sapiens) (UniProt P10275); assay: qHTS assay to identify small molecule agonists of the androgen receptor (AR) signaling pathway in the presence of an antagonist (AID 1259381; calls by dose curve; also: nearly all actives have a fitted effect of over 15% in size)
How it was run: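 Agonist-mode confirmation screen: human MDA-kb2 cells stably expressing luciferase under an MMTV promoter bearing AR and GR response elements, co-treated with 3.0uM nilutamide (final). Luminescence measured after 16hr compound incubation.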

Sequence of Estrogen receptor (Homo sapiens) (P03372 whole entry, looked up): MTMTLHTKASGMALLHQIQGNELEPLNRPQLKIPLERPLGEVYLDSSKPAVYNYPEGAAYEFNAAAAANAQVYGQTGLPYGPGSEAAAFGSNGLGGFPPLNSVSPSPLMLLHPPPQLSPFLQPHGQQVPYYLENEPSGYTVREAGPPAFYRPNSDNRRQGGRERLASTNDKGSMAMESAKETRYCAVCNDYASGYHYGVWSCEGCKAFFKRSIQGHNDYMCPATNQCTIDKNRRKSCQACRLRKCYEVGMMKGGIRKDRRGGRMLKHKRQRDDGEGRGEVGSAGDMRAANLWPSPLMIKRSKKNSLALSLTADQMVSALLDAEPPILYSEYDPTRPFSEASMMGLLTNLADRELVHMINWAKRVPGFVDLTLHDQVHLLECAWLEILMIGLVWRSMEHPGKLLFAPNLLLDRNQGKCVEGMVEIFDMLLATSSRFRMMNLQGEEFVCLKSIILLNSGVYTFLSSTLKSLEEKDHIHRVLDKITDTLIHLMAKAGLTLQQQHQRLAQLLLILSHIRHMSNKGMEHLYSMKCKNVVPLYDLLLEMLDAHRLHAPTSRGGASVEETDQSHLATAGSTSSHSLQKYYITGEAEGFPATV
Sequence of Androgen receptor (Homo sapiens) (P10275 whole entry, looked up): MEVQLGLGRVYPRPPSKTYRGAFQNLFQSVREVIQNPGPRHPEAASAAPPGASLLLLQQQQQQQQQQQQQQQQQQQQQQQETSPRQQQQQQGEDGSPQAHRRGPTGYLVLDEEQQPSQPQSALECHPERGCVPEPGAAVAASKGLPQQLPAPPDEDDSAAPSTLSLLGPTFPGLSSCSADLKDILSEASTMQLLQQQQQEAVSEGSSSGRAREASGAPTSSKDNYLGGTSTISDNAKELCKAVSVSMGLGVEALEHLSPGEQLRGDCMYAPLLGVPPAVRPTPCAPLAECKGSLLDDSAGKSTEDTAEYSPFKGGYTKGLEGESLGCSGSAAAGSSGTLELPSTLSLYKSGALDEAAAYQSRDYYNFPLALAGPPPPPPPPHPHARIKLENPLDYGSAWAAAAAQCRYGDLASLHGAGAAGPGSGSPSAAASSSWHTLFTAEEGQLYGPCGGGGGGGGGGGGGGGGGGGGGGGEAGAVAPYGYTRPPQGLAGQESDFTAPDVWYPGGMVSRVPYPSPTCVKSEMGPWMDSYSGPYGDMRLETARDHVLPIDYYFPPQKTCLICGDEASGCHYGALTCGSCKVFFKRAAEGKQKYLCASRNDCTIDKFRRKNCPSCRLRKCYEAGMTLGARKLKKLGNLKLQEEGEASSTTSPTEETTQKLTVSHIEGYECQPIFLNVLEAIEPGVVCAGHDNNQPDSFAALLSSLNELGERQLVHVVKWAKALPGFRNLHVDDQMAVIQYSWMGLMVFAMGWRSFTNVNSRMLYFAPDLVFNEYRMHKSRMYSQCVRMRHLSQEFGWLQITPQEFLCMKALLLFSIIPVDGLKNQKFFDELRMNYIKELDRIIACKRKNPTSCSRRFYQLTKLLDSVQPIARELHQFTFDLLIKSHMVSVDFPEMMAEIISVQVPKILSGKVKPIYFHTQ
Sequence of Estrogen receptor beta (Homo sapiens) (Q92731 whole entry, looked up): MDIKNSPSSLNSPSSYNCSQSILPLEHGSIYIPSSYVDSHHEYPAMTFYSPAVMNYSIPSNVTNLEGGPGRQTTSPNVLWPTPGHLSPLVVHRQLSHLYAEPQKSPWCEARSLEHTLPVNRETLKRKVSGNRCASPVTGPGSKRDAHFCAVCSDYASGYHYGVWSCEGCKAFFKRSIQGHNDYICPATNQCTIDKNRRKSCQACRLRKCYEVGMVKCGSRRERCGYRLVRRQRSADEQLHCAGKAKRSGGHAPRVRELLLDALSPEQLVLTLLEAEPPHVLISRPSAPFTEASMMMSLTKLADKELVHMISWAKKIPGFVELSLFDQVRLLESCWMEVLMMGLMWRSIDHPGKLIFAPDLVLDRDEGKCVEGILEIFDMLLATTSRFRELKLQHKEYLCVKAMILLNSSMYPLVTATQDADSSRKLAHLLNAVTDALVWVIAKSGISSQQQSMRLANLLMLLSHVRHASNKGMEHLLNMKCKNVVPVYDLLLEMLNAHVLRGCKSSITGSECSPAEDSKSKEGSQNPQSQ

| Structure (SMILES) | Potency [1] | Potency [2] | Potency [3] | Potency [4] | Potency [5] | Potency [6] | Potency [7] | Potency [8] | Potency [9] | Potency [10] | Potency [11] | Potency [12] | Potency [13] | outcome [14] | outcome [15] | Potency [16] | Potency [17] | Potency [18] | Potency [19] | outcome [20] |
| --- | --- | --- | --- | --- | --- | --- | --- | --- | --- | --- | --- | --- | --- | --- | --- | --- | --- | --- | --- | --- |
| Nc1ncnc2nc[nH]c12 | inactive | inactive | inactive | inactive | inactive | inactive | inactive | inactive | inactive | inactive | inactive | inactive | inactive | inactive | – | – | – | – | – | – |
| CC(=O)CC/C=C(\C)CCC=C(C)C | inactive | inactive | inactive | inactive | – | inactive | inactive | inactive | inactive | inactive | – | inactive | inactive | inactive | inactive | inactive | inactive | – | – | – |
| c1ccncc1 | inactive | inactive | inactive | inactive | – | inactive | inactive | inactive | inactive | inactive | inactive | inactive | inactive | inactive | inactive | inactive | inactive | inactive | – | – |
| Cn1cnc([N+](=O)[O-])c1Sc1ncnc2nc[nH]c12 | inactive | inactive | inactive | inactive | inactive | inactive | – | 19.2 µM (active) | inactive | inactive | – | 4.83 µM (active) and 8.41 µM (active) | inactive | inactive | inactive | – | inactive | inactive | – | – |
| Cc1ccc2c(n1)Oc1ccc(C(C)C(=O)OCC(=O)N(C)C)cc1C2 (stereo unspecified) | inactive | inactive | inactive | inactive | inactive | 11.9 µM (active) and 9.44 µM (active) | inactive | inactive | inactive | inactive | – | inactive | inactive | inactive | inactive | – | inactive | inactive | inactive | inactive |
| C=CC(C)(CCC=C(C)C)OC(C)=O (stereo unspecified) | inactive | inactive | inactive | inactive | – | inactive | inactive | inactive | inactive | – | – | inactive | inactive | inactive | inactive | inactive | inactive | inactive | – | – |
| CC1=CC2C3CC(C=C3C)C2C1 (stereo unspecified) | inactive and 38.9 µM (active) | inactive | inactive | inactive | – | inactive | inactive | inactive | inactive | inactive | – | – | inactive | inactive | inactive | inactive and 21.7 µM (active) | – | inactive | – | – |
| CN(C)CCC=C1c2ccccc2CCc2ccccc21 | inactive | inactive | inactive | 54.5 µM (active) and inactive | 7.08 µM (active) | inactive | 68.6 µM (active) and inactive | 27.3 µM (active) and inactive | inactive | inactive | – | 30.6 µM (active) and 26.6 µM (active) | 15.4 µM (active) and 13.7 µM (active) and 26.6 µM (active) | inactive | inactive | 2.73 µM (active) and 9.69 µM (active) and 7.5 µM (active) | – | – | – | – |
| Cc1ccc(C)c(O)c1C | inactive | inactive | inactive | inactive | – | inactive | inactive | inactive | inactive | – | – | inactive | inactive | inactive | inactive | – | – | inactive | inactive | inactive |
| COc1cc([C@@H]2c3cc4c(cc3[C@H](O)[C@H]3COC(=O)[C@H]23)OCO4)cc(OC)c1OC | inactive | inactive | inactive | – | – | inactive | inactive | 0.106 µM (active) | inactive | inactive | – | inactive | inactive | inactive | inactive | 5.4 nM (active) and 16.8 nM (active) | – | – | inactive | inactive |
| Cc1[nH]c(=O)c(C#N)cc1-c1ccncc1 | inactive | inactive | inactive | inactive | inactive | inactive | inactive | inactive | inactive | inactive | – | inactive | inactive | inactive | inactive | inactive | inactive | – | – | – |
| CC(=O)C1(C)CC2=C(CCCC2(C)C)CC1C (stereo unspecified) | inactive | inactive | inactive | – | – | inactive | inactive | inactive | inactive | inactive | – | inactive | inactive | inactive | inactive | inactive | – | inactive | inactive | inactive |
| OC(CCl)CCl | inactive | inactive | inactive | inactive | – | inactive | inactive | inactive | inactive | inactive | inactive | inactive | inactive | inactive | inactive | – | – | – | – | – |
| CNCCCC12CCC(c3ccccc31)c1ccccc12 | inactive | inactive | 54.5 µM (active) and inactive | 61.1 µM (active) and inactive | 7.94 µM (active) | inactive | 30.6 µM (active) | 54.5 µM (active) and inactive | inactive | inactive | – | 15.4 µM (active) and 29.8 µM (active) | 15.4 µM (active) and 26.6 µM (active) | inactive | inactive | 5.45 µM (active) | inactive | 54.5 µM (active) | – | – |
| Cc1c(C(N)=O)cc([N+](=O)[O-])cc1[N+](=O)[O-] | inactive | inactive | inactive | inactive | inactive | inactive | inactive | inactive | inactive | inactive | inactive | inactive | inactive | inactive | inactive | – | – | – | – | – |
